From PubChem BioAssay (NCI)
The panel holds about 79,000 compounds, 15% with a hit somewhere; the sample as a whole holds those more often. No stated cut-off is given here; in the data, active means growth inhibition above about 70%; inactive means the rest. Where a SMILES comes first, the peptide text is derived from it. The star is where a group is joined. Cbz = O=C(OCc1ccccc1)*

Legend:
[1] = NCI Yeast Anticancer Drug Screen. Data for the rad50 strain (AID 155);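 further: 0% = growth of vehicle-only cultures of the same strain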; settings: S. cerevisiae rad50 strain growth inhibition; at 50.0 µM; active compounds read high
How it was run: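 Vehicle-treated cultures provide the reference for the growth inhibition reported for compound-exposed, repair-deficient yeast.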

[2] = NCI Yeast Anticancer Drug Screen. Data for the mec2-1 strain (AID 157); settings: S. cerevisiae mec2-1 strain, at 50.0 µM, active compounds read high
How it was run: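 Growth inhibition is read against vehicle-treated controls after compound exposure of the mec2-1 yeast strain, which is defective in DNA damage repair or cell cycle control.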

[3] = NCI Yeast Anticancer Drug Screen. Data for the sgs1 mgt1 strain (AID 161);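 further: 0% = growth of cultures given vehicle only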; settings: S. cerevisiae sgs1 mgt1 strain, at 50.0 µM, active compounds read high
How it was run: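 Compounds are added to genetically altered yeast, and growth is compared with cultures given vehicle alone to give percent inhibition.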

[4] = NCI Yeast Anticancer Drug Screen. Data for the cln2 rad14 strain (AID 165);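 further: 0% = growth equal to vehicle treated cultures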; settings: S. cerevisiae cln2 rad14 strain, at 50.0 µM, active compounds read high
How it was run: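 Growth inhibition, relative to vehicle-treated controls, is the read-out. The test organism is a yeast strain with defined genetic alterations, cln2 rad14.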

[5] = NCI Yeast Anticancer Drug Screen. Data for the bub3 strain (AID 167); settings: S. cerevisiae bub3 mutant strain, at 50.0 µM, active compounds read high
How it was run: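 Mutant yeast screening strain plus compound; vehicle-treated cultures serve as the 0% inhibition reference.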

[6] = NCI Yeast Anticancer Drug Screen. Data for the mlh1 rad18 strain (AID 175); settings: S. cerevisiae mlh1 rad18 strain growth inhibition; at 50.0 µM; active compounds read high
How it was run: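 Cells of a genetically altered yeast strain, deficient in DNA damage repair, were treated with compound. Their growth was then compared with that of vehicle-treated cultures to give inhibition.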

Measured: growth inhibition

OCC(OC/C=C/CCl)c1ccc(Cl)cc1 (stereo unspecified)
inactive: [1] -6.75% | [2] 8.7% | [3] 0.2% | [4] -0.15% | [5] -9.5% | [6] -15.9%

COC(=O)C(C(=O)C(N)=O)c1csc(-n2nc(-c3ccccc3)cc2-c2ccccc2)n1 (stereo unspecified)
inactive: [1] -1.5% | [2] -13.4% | [3] -13.8% | [4] 10.2% | [5] 30.2% | [6] -7.2%

CC(=O)N(C(=O)CC(=O)N1N=C(c2ccccc2)C(N=Nc2ccccc2[N+](=O)[O-])C1=O)c1ccc(Cl)cc1 (stereo unspecified)
inactive: [1] -4.3% | [2] -21.8% | [3] -0.2% | [4] -37% | [5] -27.2% | [6] -19%

COc1cc(-c2cc(=O)c3cc4c(cc3[nH]2)OCO4)cc(OC)c1O
inactive: [1] -19.9% | [2] -14.1% | [3] -4.5% | [4] 13.4% | [5] -12.3% | [6] -9.85%

FC(F)(F)C(F)(F)C(F)(F)c1n[nH]c(C(F)(F)C(F)(F)C(F)(F)F)n1
inactive: [1] 12.8% | [2] 15.1% | [3] 33.4% | [4] 2.95% | [5] 18.5% | [6] -0.1%

CCC1C[N+]2(C)CCc3cc(OC)c(OC)cc3C2CC1=O (stereo unspecified)
inactive: [1] -10.2% | [2] 1.25% | [3] 12.8% | [4] 19.9% | [5] 1.35% | [6] 7%

OC1COc2c3ccccc3nn2C1 (stereo unspecified)
inactive: [1] -1.35% | [2] 2.85% | [3] 21.7% | [4] 14.5% | [5] 7.8% | [6] 30.1%

NC(=O)C(CNCc1ccccc1)NCc1ccccc1 (stereo unspecified)
inactive: [1] -1.5% | [2] 14.2% | [3] 3.1% | [4] -8.5% | [5] 3.6% | [6] -11.4%

CSCCC(NC(=O)C(Cc1ccccc1)NC(=O)OCc1ccccc1)C(=O)O (stereo not drawn) (Cbz-Phe-Met-OH; configuration not given here)
inactive: [1] 5.1% | [2] -13.2% | [3] -1% | [4] -40.4% | [5] -4.95% | [6] 4.85%

COc1c(Cl)cc(Cl)c(C)c1C(C)C(=O)O (stereo unspecified)
inactive: [1] 21.4% | [2] 5.85% | [3] 2.6% | [4] 16.3% | [5] 25.5% | [6] 10.9%

CC(/C=C/C=C/C=C/C=C/C=C/C(O)=C1/C(=O)C(CCC(=O)O)N(C)C1=O)=C\C(C)C(OC1CC(O)C(O)C(C)O1)C(C)C (stereo unspecified)
inactive: [1] -11.6% | [2] -28.6% | [3] -1.7% | [4] 3.35% | [5] -10.1% | [6] -2.65%

O=C(O)/C=C/n1c2ccccc2c(=O)c2ccccc21
inactive: [1] -10.1% | [2] -13.8% | [3] -20.9% | [4] 8.9% | [5] -7.7% | [6] -15%

CC(O)C(O)C(=O)NN (stereo unspecified)
inactive: [1] -1% | [2] 0.3% | [3] 11.4% | [4] 4% | [5] -2.9% | [6] -6.95%

O=C(CCc1nnc2s/c(=C\c3ccccc3Cl)c(=O)n12)Nc1cc(Cl)ccc1Cl
inactive: [1] 2.9% | [2] -14.7% | [3] -36.8% | [4] -21.8% | [5] -4.8% | [6] -15.1%

O=c1nc2oc(-c3ccccc3)cn2c(=O)n1-c1ncc(-c2ccccc2)o1
inactive: [1] 1.35% | [2] -6.9% | [3] 1.4% | [4] 22.4% | [5] 8.1% | [6] 6.05%

CC1(c2cccc[n+]2Cc2ccccc2S(=O)(=O)[O-])OCCO1
inactive: [1] 5.5% | [2] -3.6% | [3] -8.95% | [4] 0.3% | [5] -3.95% | [6] -21.6%

COCc1c(C)[nH]c2ccc(N(C)C)cc2c1=O
inactive: [1] -6.75% | [2] -3.6% | [3] -14.8% | [4] -42% | [5] -4.9% | [6] -6.55%

CC1(C)OC1(C(=O)C=[N+]=[N-])c1ccccc1 (stereo unspecified)
inactive: [1] -14.8% | [2] -17.8% | [3] -23.9% | [4] -15.8% | [5] -13.6% | [6] -29.4%

N#CC1CCCC[N-]1.[NH-]CC[N-]CC[NH-].[Pt+4] (stereo unspecified)
inactive: [1] 57.9% | [2] 17.2% | [3] 53.6% | [4] -10.1% | [5] 4.05% | [6] 43%

Cc1ccc(/C=C2\CCCC(C(NO)c3ccc(C)cc3)C2=NO)cc1 (stereo unspecified)
inactive: [1] -10.9% | [2] -20.2% | [3] 3.1% | [4] 1.2% | [5] -6.6% | [6] -9.25%

Nc1ccc(Cl)cc1Cl
inactive: [1] -28.3% | [2] -7.1% | [3] -33.5% | [4] -34% | [5] -0.1% | [6] -21.3%

CC(=O)OCC(C)(C)C(OC(C)=O)C(C)C (stereo unspecified)
inactive: [1] 16.1% | [2] 0.75% | [3] 13.8% | [4] -46.8% | [5] -0.5% | [6] 11.2%

CCOC(=O)C(CCCCC(CN(CC)CC)(C(=O)OCC)c1ccccc1)(CN(CC)CC)c1ccccc1 (stereo unspecified)
inactive: [1] 29.4% | [2] -10.2% | [3] 11.7% | [4] 0.65% | [5] 2% | [6] 12.3%

COc1ccc(N2C(=O)OC3(CCN(Cc4ccccc4)CC3)C2=O)cc1
inactive: [1] -1.55% | [2] 13.2% | [3] 7.7% | [4] 8.25% | [5] 8% | [6] 16.4%

O=S(=O)(O/C(=C(\OS(=O)(=O)C(F)(F)C(F)(F)C(F)(F)C(F)(F)F)c1ccccc1)c1ccccc1)C(F)(F)C(F)(F)C(F)(F)C(F)(F)F
inactive: [1] -6% | [2] -14.1% | [3] -23.4% | [4] -18.1% | [5] 7.9% | [6] -5.85%

CCCCCCCCCCCCCCCC(=O)N(CCCC)CCCC
inactive: [1] 3.55% | [2] 5.7% | [3] -4.05% | [4] 11.9% | [5] 3.4% | [6] 8.85%

O=C(CCC(=O)Oc1ccccc1)Oc1ccccc1
inactive: [1] -15.9% | [2] -1.1% | [3] -31.6% | [4] 3.2% | [5] 28.3% | [6] 13.7%

Cc1cc(Br)c(NC(=O)c2csnn2)c(Br)c1
inactive: [1] -31% | [2] -13.6% | [3] -13.6% | [4] -26.8% | [5] 2.65% | [6] -11.4%

CCOC(=O)/C(C#N)=C/c1ccc(-c2cc(C(F)(F)F)cc(C(F)(F)F)c2)o1
inactive: [1] -17.9% | [2] -7% | [3] -8% | [4] -15.4% | [5] -2.5% | [6] -0.8%

CCCCCCCCCCCCSC(=O)NCCC
inactive: [1] -3.75% | [2] -2.05% | [3] 1.6% | [4] 0.05% | [5] 3.45% | [6] 1.4%

COc1ccccc1-c1cc(=O)c2cc(C)cnc2[nH]1
inactive: [1] 5.6% | [2] 5.5% | [3] -0.5% | [4] -30.9% | [5] 4.65% | [6] 13.9%

CC(=O)OC1CCC2(C)C(CCC3C2C(=O)C(Br)C2(C)C(C(C)=O)CCC32)C1 (stereo unspecified)
inactive: [1] -1.2% | [2] 0.5% | [3] 7.95% | [4] 16.9% | [5] 13.3% | [6] 25.4%

CNc1nc(SC)nc2[nH]ncc12
inactive: [1] 7.1% | [2] -9.2% | [3] 2.45% | [4] -3.2% | [5] 23% | [6] 2.05%

O=C(Oc1ccc[nH]c1=O)C1CC1
inactive: [1] 17.9% | [2] 7.45% | [3] 67.2% | [4] 14% | [5] 22.2% | [6] 38%

Nc1cccc2ncccc12
inactive: [1] 0.6% | [2] -9.95% | [3] -13.5% | [4] -30% | [5] -1.95% | [6] -19.9%

c1ccc(P(CCNCCP(c2ccccc2)c2ccccc2)c2ccccc2)cc1
inactive: [1] -16% | [2] 11.8% | [3] 8.6% | [4] 10.3% | [5] 2.25% | [6] 6.75%

O=C1CCC([N+](=O)[O-])C(c2ccccc2Cl)N1 (stereo unspecified)
inactive: [1] 10.7% | [2] -15.9% | [3] 20.1% | [4] -0.9% | [5] 29.7% | [6] 20.5%

CN(C)CCCN1CCc2c([nH]c3ccccc23)C1c1cccnc1 (stereo unspecified)
inactive: [1] -3.35% | [2] -14.8% | [3] -0.45% | [4] -0.75% | [5] -6.2% | [6] -21.1%

C[N+](C)(CCO)CCO
inactive: [1] 3.15% | [2] -8% | [3] -8.5% | [4] 14.8% | [5] 0.85% | [6] 13.1%

CCNC(=O)OCCN1C(=O)C2C3CCC(O3)C2C1=O (stereo unspecified)
inactive: [1] 5.25% | [2] 11.4% | [3] 22.1% | [4] 3.35% | [5] 8.5% | [6] 12.8%

S=C(S)NCCCn1ccnc1
inactive: [1] -11.8% | [2] 23.8% | [3] -14.8% | [4] -15.9% | [5] -30.7% | [6] -0.8%
